This is a sample that favours compounds with a hit; in the whole collection about 21% have one here.
HCV inhibitor: blocks hepatitis C virus; AID 651820; actives 3.4% (n = 340,000); Potency, µM (doses to about 41.8 µM), inactives show at the top dose activity change, negative = inhibition, usual class: inhibitors; Huh7.5.1 HCVcc-Cre infection, luciferase reporter, 44 h; note: potency is the fitted concentration of half-maximal effect; % is set by controls: 0 for no effect and ±100 for the full control effect
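Whole-lifecycle infectious HCVcc-Cre system; cells 1,000/well, compound then virus (~0.5 moi) added 4 h after plating, 44 h culture. Luciferase read 15 sec following 15 min substrate incubation, room temp.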
Pf growth 96h: inhibits malaria parasite growth, 96 h. P. falciparum luciferase reporter growth, 96 h. Potency, µM (highest dose often 28.7 µM), for inactives: at the top dose activity change, negative = inhibition, hits mostly inhibitors. actives 6.9% (n = 320,000). AID 504834; note: potency is the fitted concentration of half-maximal effect; % is set by controls: 0 for no effect and ±100 for the full control effect
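Erythrocytes infected with luciferase-expressing P. falciparum were dispensed at 2% hematocrit and 0.05% parasitemia (final), then incubated with compounds 96 hours at 37 C in 5% CO2. Luminescence after detection reagent addition reported growth.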
Pf growth 48h: P. falciparum growth inhibition at 48 hours (one generation). P. falciparum luciferase growth in erythrocytes, 48 h. Potency, µM (highest dose often 28.7 µM), for inactives: top-dose activity change, negative = inhibition, most hits filed as inhibitors. actives 5.9% (n = 310,000); note: potency is the fitted concentration of half-maximal effect; % is set by controls: 0 for no effect and ±100 for the full control effect
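Read-out is firefly luciferase luminescence from an integrated reporter in P. falciparum, so falling signal marks reduced parasite growth. Infected erythrocytes were at 2% hematocrit and 0.1% parasitemia (final) in Albumax-supplemented RPMI 1640.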
Cycloheximide cs: counter-screen for Shiga toxin inhibitors: cycloheximide protein synthesis inhibition; max response, %; actives 12% (n = 300,000); cell reporter, cycloheximide protein synthesis inhibition counterscreen; AID 2314; in the data active = max response mostly above about 13%, no sharp cut-off; inactive = mostly below about 14%; note: read at 38.3 µM for the half of the compounds with a filed dose; 0% is about no effect
HCMV inh: human cytomegalovirus inhibition. activity change, negative = inhibition, % at 57.5 µM. HFF cells, HCMV-luciferase reporter, 72 h; active compounds read low. actives 4.5% (n = 410,000); in the data active = activity change below about -60%; inconclusive = no clear call, values can overlap the other calls; inactive = above about -39%; note: % is set by controls: 0 for no effect and ±100 for the full control effect
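Screen run at 2 compound doses on HFFs infected with reporter HCMV, MOI 1 PFU/cell. Luciferase activity from cell lysates at 72 h post infection gave inhibition relative to buffer-only and Salinomycin wells.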
Shiga inhibitor: Shiga toxin inhibition | actives 9.2% (n = 290,000) | Vero cells, Shiga toxin protein synthesis inhibition reporter | inhibition, % at 38.7 µM; in the data active = inhibition mostly above about 28%, no sharp cut-off; inactive = mostly below about 43%; note: 0% is about no effect
* = called active by the depositor; i = inactive; ? = inconclusive; · = no result shown; [ ] = remark or other dose. Unless noted, calls come from the whole dose curve; as a rule, active = well fitted inhibition curve with a large enough effect; inconclusive = small, poorly fitted or top-dose-only effect, or another doubt; inactive = no such curve, though single readings can be large or run the other way.

SMILES | HCV inhibitor | Pf growth 96h | Pf growth 48h | Cycloheximide cs | HCMV inh | Shiga inhibitor
COc1ccccc1CCC(=O)OCC(=O)NC1CC1 | -44% | 3% | 0% | · | -18 | ·
COc1ccccc1OCCn1nc2ccccc2c1OC | · | · | · | · | -8 | ·
CCCOc1ccc(C2C(=O)N(C3CCCCC3)CC(=O)N2CCC2=CCCCC2)cc1OC (stereo not drawn) | · | · | · | · | 12 | ·
COc1cc(/C=N/NC(=O)C23CC4CC(CC(C4)C2)C3)cc(Br)c1O | 14% | -21% | 7% | 4 | 4 | 26*
CC(=O)N1CC=C2C(C#N)=C(N)C(C#N)(C#N)C(CCc3ccccc3)C2C1 (stereo not drawn) | 2% | -7% | -28% | -2 | 56 | -22
O=C(CCCOc1ccccc1)N1CCCc2ccccc21 | -6% | 15% | 0% | 49* | 3 | 132*
COc1ccc(CSc2nc3ccccc3c(=O)n2CCCN2CCOCC2)cc1F | -28% | 8.3µM* | ? | 9 | 40 | 31
O=C1CC(c2ccc(O)c(O)c2)Oc2cc(O)cc(O)c21 (stereo not drawn) | ? | ? | 35% | -2 | 19 | 19
COC(=O)c1[nH]c2ccc(C)cc2c1NC(=O)CN1CCCC(C)(C)C1 | 13µM* | 12µM* | ? | -4 | ? | -12
CCN(CC)C(=O)C1CCCN(c2ccc([N+](=O)[O-])cc2/C=N/NC(=O)c2cccc(Br)c2)C1 (stereo not drawn) | ? | 2.1µM* | 4.1µM* | 6 | ? | 10
CC(=O)c1cccc(NC(=S)NC(=O)c2ccccc2Cl)c1 | 0% | -3% | 13% | 21* | -39 | 83*
CCOc1ccc(CCN2C(=S)N([C@@H](CC(C)C)CN3CCCC3CN3C(=S)NC[C@@H]3Cc3ccc(O)cc3)C[C@@H]2Cc2ccc(O)cc2)cc1 (stereo partly drawn) | 11µM* | · | · | · | -84* | ·
COC(=O)c1c(C(=O)c2ccc(Br)cc2)n(C)c2ccccc12 | -16% | ? | 13µM* | · | ? | ·
O=C(COc1ccc(S(=O)(=O)N2CCOCC2)cc1Cl)NC1CCCCC1 | 13% | -18% | ? | -1 | 8 | -9
COc1ccc(/C=C/C(=O)O)cc1S(=O)(=O)N1CCCC1 | -1% | 5.9µM* | 0% | -3 | 103 | -3
Cc1cc(C)cc(NC(=S)/N=C(\N)Nc2nc(C)c3ccccc3n2)c1 | ? | 13µM* | ? | -5 | -79* | -7
Cc1ccc(NC(=O)CSc2nnc(C)s2)c(C)c1 | · | · | · | · | 0 | ·
O=C(NCc1ccc(Cl)cc1)C(=O)N/N=C/c1ccc(Br)cc1 | 3% | ? | 17% | 0 | -15 | 2
Cc1ccc(C(=O)c2c3ccc([N+](=O)[O-])cc3[n+]([O-])n2CCCC(N)=O)cc1 | 10µM* | ? | ? | · | -19 | ·
CN(CCOc1ccccc1)C(=O)c1ccc(N2CCCC2)c([N+](=O)[O-])c1 | -15% | 1% | 11% | 6 | -4 | 52
O=C(CN(C(=O)CCC(=O)Nc1nccs1)c1ccc(F)cc1)NCc1ccc(F)cc1 | -28% | -2% | ? | -8 | -32 | -8
C=CCn1cc(/C=C/c2cc[n+](C)cc2)c2ccccc21 | ? | i | ? | -4 | -96* | -7
Cc1ccccc1N(C(=O)CS(=O)CC(=O)Nc1ccc(F)cc1)C(C)C(=O)NC(C)(C)C (stereo not drawn) | 17% | 1% | -11% | -2 | 9 | -8
CCCc1c(C)c2ccc(OCC(C)=O)cc2oc1=O | -15% | 27% | · | 49* | 12 | 94*
Cc1cc(C)c2nc(NC(=O)C3CC(=O)N(Cc4ccco4)C3)sc2c1 (stereo not drawn) | 20% | -10% | 19% | 9 | 126 | -1
SMILES | HCV inhibitor | Pf growth 96h | Pf growth 48h | Cycloheximide cs | HCMV inh | Shiga inhibitor
CSc1ccccc1OCc1cc(C(=O)N2CCCC2c2nonc2C)no1 (stereo not drawn) | ? | 5% | 23% | 48* | 7 | 91*
CCCn1c(C(CO)Nc2nc(C)cs2)nc2ccccc21 (stereo not drawn) | 12% | 31% | 29% | 3 | 26 | -5
O=C(N/N=C/c1ccc(-c2ccccc2C(=O)O)o1)c1cccs1 | 11% | 78% | 24% | 33* | -5 | 49*
COc1ccc(Nc2nccc3[nH]c(-c4cccc(F)c4)cc23)cc1 | · | · | · | · | -34 | ·
CCCC(c1nnnn1Cc1ccco1)N1CCN(c2cc(Cl)ccc2C)CC1 (stereo not drawn) | -2% | 155% | 10µM* | 12 | -19 | 29
COc1ccc(C)cc1Nc1ncnc2c1c(-c1ccccc1)cn2-c1ccc(C)cc1 | · | · | · | · | -19 | ·
COc1ccc(N2CCN(CC(=O)Nc3ccccc3SC)CC2)cc1 | ? | ? | -11% | -1 | -3 | -16
CCn1c(SCC#N)nc2ccccc2c1=O | -26% | 18% | -7% | 1 | 0 | -8
CCCC(C)C(=O)Nc1cc([N+](=O)[O-])ccc1Cl (stereo not drawn) | -20% | -8% | 0% | -2 | ? | 1
O=C(Nc1ccc(Cc2ccncc2)cc1)C1CCC(N2C(=O)C3C4C=CC(C4)C3C2=O)CC1 (stereo not drawn) | 8.9µM* | 12µM* | · | -2 | -80* | 16
C=CCN(c1ccc(C(=O)Nc2ccc(C)c(C)c2)cc1)S(C)(=O)=O | ? | 18% | 30% | 19* | -69* | 36
Cc1ccc(NC(=O)c2cccnc2)cc1C | 3% | ? | 95% | 19* | 24 | ·
N#CC(C(=O)c1ccco1)c1ccccn1 (stereo not drawn) | 11% | 2% | 60% | 17* | 41 | 26
COC(=O)NC(=S)Nc1ccc(Oc2ccc(Cl)cc2Cl)c(Cl)c1 | ? | 13µM* | ? | -1 | 67 | 10
CCOCCCn1c(=N)c(S(=O)(=O)c2ccc(C)cc2)cc2c(=O)n3cccc(C)c3nc21 | · | · | · | · | -19 | ·
S=C1NCN(C2CCCCC2)CN1CCc1ccccc1 | -1% | 1.9µM* | 4.7µM* | -1 | -37 | -5
CC(=O)OC1CCC2C3CCc4cc(OP(=O)(N5CC5)N5CC5)ccc4C3CCC12C (stereo not drawn) | · | · | · | · | 13 | ·
CC(C)OC(=O)c1cc(-c2ccc(C=O)o2)ccc1Cl | 8% | 15µM* | 31% | 11* | -21 | 21
O=C1[C@H](Cc2ccccc2)NCC=CC[C@H](c2ccc(Cl)cc2)N1Cc1ccc(Cl)cc1 | -11% | · | · | · | -23 | ·
COc1c(Cl)cccc1-c1cn2ccccc2n1 | -18% | 296% | 169% | 35* | 118 | 57
Cc1cc(C)nc(N(C#N)Cc2ccc(Cl)cc2)n1 | 5% | 13µM* | 14% | -3 | -62* | 43
Cc1csc2c(=O)sc(NC(=O)c3ccco3)nc12 | -17% | 41% | 21% | 9 | 56 | 19

Screens from PubChem BioAssay.
